Pol eta inh-1 = qHTS for Inhibitors of Polymerase Eta. recombinant Pol eta, fluorescent DNA replication assay. AID 588591, 2011. hit rate 1.2% among 390,000. Potency, µM (highest dose often 114 µM), inactives show at the top dose activity change, negative = inhibition, usual class: inhibitors; note: % is set by controls: 0 for no effect and ±100 for the full control effect
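Pol eta (10 nM) was preincubated with compounds for 15 min at room temperature, after which fluorescent replication substrate (50 nM final) was added to start the reaction. Fluorescence was read kinetically at 0 and 10 min.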
Pol iota inh = qHTS for Inhibitors of Polymerase Iota | hit rate 1% among 390,000 | DNA polymerase iota (Homo sapiens), Q9UNA4 | Pol iota fluorescent replication assay, 10 min | Potency, µM (highest dose often 115 µM), inactives show at the highest dose activity, negative = inhibition, actives largely listed as inhibitors
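Fluorescent replication assay read twice, at 0 min and 10 min after adding 50 nM (final) substrate. Enzyme (10 nM) and compounds were first incubated 15 min at room temperature; enzyme-free buffer wells were negative controls.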
FEN1 inh = qHTS Assay for the Inhibitors of Human Flap endonuclease 1 (FEN1) | Potency, µM (highest dose often 114 µM), for inactives: top-dose activity change, negative = inhibition, most hits filed as inhibitors | hit rate 0.35% among 390,000 | P39748 | Recombinant FEN1 flap cleavage, fluorescence, 15 min; note: % is set by controls: 0 for no effect and ±100 for the full control effect; nearly all actives have a fitted effect of over 65% in size
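FEN1 at 10 nM, compound pretreatment for 15 min (room temperature), 50 nM final substrate to initiate; endpoint reads at 0 and 15 min; DMSO-only plates used as vehicle background.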
WRN helicase inh = qHTS for Inhibitors of WRN Helicase; WRN helicase unwinding, fluorescent forked duplex, kinetic; Potency, µM (series often up to 114 µM), inactives show top-dose activity change, negative = inhibition, most hits filed as inhibitors; hit rate 0.46% among 360,000; note: % is set by controls: 0 for no effect and ±100 for the full control effect; nearly all actives have a fitted effect of over 55% in size
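Kinetic fluorescence helicase assay: unwinding of a quenched forked DNA duplex (100 nM final) with 2 mM ATP final raises red fluorescence (525/598 nm). Compounds sat 15 min at room temperature with 20 nM WRN beforehand.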
POLB inh = qHTS Assay for Inhibitors of DNA Polymerase Beta | P06746 | hit rate 1.3% among 340,000 | Pol beta primer extension/strand displacement, fluorescence kinetic | AID 485314, 2010 | Potency, µM (highest dose often 114 µM), for the others: top-dose activity change, negative = inhibition, actives largely listed as inhibitors; note: % is set by controls: 0 for no effect and ±100 for the full control effect
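Kinetic readout of DNA synthesis with strand displacement by Pol beta. Compound and 10 nM enzyme sit 15 min at room temperature; 50 nM substrate starts the reaction, read immediately and at 10 min.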
Pol kappa inh-1 = qHTS for Inhibitors of Polymerase Kappa; hit rate 0.53% among 400,000; purified Pol kappa, fluorescent DNA synthesis assay, 10 min; AID 588579, 2011; Potency, µM (top dose mostly 107 µM), for inactives: at the top dose activity, negative = inhibition, most hits filed as inhibitors; DNA polymerase kappa (Homo sapiens), Q9UBT6; note: % is set by controls: 0 for no effect and ±100 for the full control effect
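Pol kappa 10 nM + cpd, 15 min RT; start w/ substrate 50 nM final; fluorescence kinetic read, 0 and 10 min. Neg ctrl: buffer, no enzyme.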
PGK validate = qHTS for inhibitors of Phosphogylcerate Kinase: Hit Validation Screen. shares compounds with Pol kappa inh-1. TbPGK coupled GAPDH assay, Kinase-Glo luminescence. Potency, µM (doses to about 57.5 µM), for inactives: at the top dose activity change, negative = inhibition, actives largely listed as inhibitors. hit rate 79% among 500. AID 686980, 2013; note: % is set by controls: 0 for no effect and ±100 for the full control effect; nearly all actives have a fitted effect of over 65% in size
Pol iota confirm = qHTS for Inhibitors of Polymerase Iota: Confirmatory Assay for Cherry-picked Compounds; shares compounds with Pol kappa inh-1; Pol iota primer extension, TAMRA/BHQ fluorescence; Potency, µM, actives largely listed as inhibitors; hit rate 77% among 1,500
Pol kappa inh-2 = qHTS for Inhibitors of Polymerase Kappa: Confirmatory Assay for Cherry-picked Compounds. shares compounds with Pol eta inh-1. purified Pol-kappa, fluorescent strand-displacement substrate. Potency, µM, most hits filed as inhibitors. hit rate 76% among 920
Pol eta inh-2 = qHTS for Inhibitors of Polymerase Eta: Confirmatory Assay for Cherry-picked Compounds. hit rate 64% among 2,600. shares compounds with Pol eta inh-1. Pol eta primer extension, TAMRA/BHQ fluorescence, 10 min. Potency, µM, most hits filed as inhibitors
* = called active by the depositor; ? = inconclusive; . = no result shown; [ ] = another dose, or the depositor's remark. Most compounds without a hit are left out; they make up all but 2.4% or so of the library. Calls come from the whole dose curve; as a rule, active = well fitted curve in the direction sought with a large enough effect; inconclusive = small, poorly fitted or top-dose-only effect, or another doubt; inactive = no such curve, though single readings can be large; an effect the other way counts as inactive or inconclusive. Potency is the fitted concentration of half-maximal effect.

SMILES | Pol eta inh-1 | Pol iota inh | FEN1 inh | WRN helicase inh | POLB inh | Pol kappa inh-1 | Pol iota confirm | Pol kappa inh-2 | Pol eta inh-2 | others
CCN(C(=O)C(C)N1C(=O)/C(=C/c2ccco2)SC1=S)C1CCS(=O)(=O)C1 (centres undefined) | 16µM* | 22µM* | ? | 50µM* | 11µM* | 28µM* | 42* | . | 27*
O=C(N/N=C/c1cc(Cl)cc([N+](=O)[O-])c1O)NC12CC3CC(CC(C3)C1)C2 | 7.9µM* | 11% | 1% | 45µM* | 14µM* | 0% | . | . | 67* | PGK validate=15µM*
O=C(c1cccc(F)c1)N1CCC[C@@]2(CCN(Cc3nccs3)C2)C1 | . | . | . | . | . | 7%[60.1 µM] | . | . | .
CCCCCCCCCCCCC/C=C/[C@@H](O)[C@H](CO)NC(=O)CCCCCCCCCCCCCCC | . | . | . | . | . | -6%[19.4 µM] | . | . | .
CC(C)(CS(=O)(=O)[O-])NC(=O)CC[N+](C)(C)CCO | 0.79µM* | 1.4µM* | 40µM* | 7.9µM* | 2µM* | 22µM* | . | . | 8.5* | PGK validate=3.3µM*
Cc1cc(=O)oc2c3c(ccc12)OC/C3=N/N | ? | ? | 1% | -14%[11.6 µM] | 30% | -17% | 42* | 34* | 30*
CCN(CC)c1ccc2c(c1)oc(=O)c1c(Cl)cc(=O)oc12 | 14µM* | 14µM* | -22% | -9%[57.1 µM] | -15% | ? | ? | . | ?
C=C(C)C(=O)Nc1cccc(C2=NOC3(C2)C[C@@H](C(N)=O)N(C(=O)/C=C/C=C/C)C3)c1 (some centres undefined) | 3.2µM* | 22µM* | ? | ? | 2.5µM* | 28µM* | ? | . | 17* | PGK validate=0.73µM*
CSc1cccc(NC(=O)C2CCN(c3ncnc4c3nc3n4CCCCC3)CC2)c1 | -19% | ? | -3% | . | -13% | -17% | . | . | .
O=C(Nc1ccc(F)cc1F)c1cc(-c2ccco2)nc2ccccc12 | 1% | 19% | 5% | -31% | 5% | -11% | . | . | .
COc1cc2c(NC3CCN(C)CC3)nc(N3CCN(C)CC3)nc2cc1OCCOCCN(C)C | . | -3% | ? | . | . | -2% | . | . | .
CC(C)[C@H](NC(=O)C1CC(=O)N(c2ccc3c(c2)OCO3)C1)C(=O)NC1CCCC1 (some centres undefined) | 32µM* | 16% | 8% | -16%[11.6 µM] | ? | 5% | ? | . | 76*
C/C(=N\O)c1ccc2c(c1)CC(C)O2 (centres undefined) | -14% | -20% | 2% | 13% | 3% | 8% | . | . | .
COc1ccc(-c2ccc3c(c2)S(=O)(=O)c2cccc(C(=O)NCc4ccccc4Cl)c2C3=O)cc1OC | ? | 10µM* | ? | -32%[11.6 µM] | . | -2% | 17* | . | 27*
O=C1C=C(c2ccc(C(=O)O)cc2)C[C@@H](c2ccc3c(c2)OCO3)C1 | ? | ? | 3% | -1%[11.6 µM] | . | -29% | . | . | ?
